Screening results as filed in PubChem BioAssay.
This is one part of a sample in which hits are shown more often than they occur.
Glyco luc inh: N-linked glycosylation inhibition; D54 ERlucT glycosylation luciferase reporter, 24 h; percent of 100 nM tunicamycin response; reporter increase, % at 12.5 µM; 360,000 tested, 0.23% active;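 active = mean luciferase reporter signal, scaled so untreated is 0 and the glycosylation-blocking control 100, at or above a set limit in every replicate; inconclusive = mean reaches the limit but not every replicate does; inactive = mean below the limit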;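 also: luciferase carries N-glycosylation sites so blocking glycosylation raises the light; 0% = median of neutral control wells and 100% = median of 100 nM tunicamycin wells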
Rtt109 HAT inh: C. albicans Rtt109 histone acetyltransferase inhibition; purified Rtt109/Vps75, ThioGlo CoA-SH fluorescence, 4 h; inhibition, % at 34.9 µM; 330,000 tested, 0.16% active;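 active = inhibition of at least 50% in every replicate; inconclusive = best replicate reaches 50% inhibition but some replicates fall short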
Target sequence (Q5AAJ8 whole entry, looked up): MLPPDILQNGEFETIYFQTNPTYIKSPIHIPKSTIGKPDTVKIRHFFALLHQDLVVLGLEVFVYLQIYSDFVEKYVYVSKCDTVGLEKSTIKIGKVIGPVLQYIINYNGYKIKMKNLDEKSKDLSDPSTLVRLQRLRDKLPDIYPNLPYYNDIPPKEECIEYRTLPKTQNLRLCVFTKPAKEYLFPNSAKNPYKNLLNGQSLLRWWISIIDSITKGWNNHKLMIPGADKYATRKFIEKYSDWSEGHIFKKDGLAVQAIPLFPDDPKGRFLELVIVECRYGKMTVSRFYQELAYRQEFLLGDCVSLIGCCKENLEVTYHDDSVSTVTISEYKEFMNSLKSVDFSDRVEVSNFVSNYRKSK
DENV2 CPE: inhibitors of DENV2 cytopathic effect; DENV2-infected cells, cytopathic effect rescue, plate reader; CPE inhibition, % at 9.99 µM; 350,000 tested, 1.7% active; AID 651640; in the data active = CPE inhibition above about 20%, passing the limit was not always enough; inconclusive = no clear call, values can overlap the other calls; tested in BHK-21 cells;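 also: 0% = median of neutral control wells and 100% = median of positive control wells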
PglD inh: PglD (C. jejuni) enzyme inhibition; 360,000 tested, 0.098% active; inhibition, % at 12.5 µM; AID 602405; purified PglD enzyme, DTNB colorimetric CoA detection; in the data active = inhibition above about 16%, passing the limit was not always enough; inconclusive = no clear call, values can overlap the other calls
Numbers without * were called inactive; ? = inconclusive; / = no result given.

SMILES | Glyco luc inh | Rtt109 HAT inh | DENV2 CPE | PglD inh
CCOC(=O)c1c(CSC(=N)N)n(C)c2cc(Br)c(OC(C)=O)cc12 | 13.1 | 85.4* | 3.1 | /
CC(C)(C)NC(=S)N1CCC(C(=O)c2ccc(Cl)cc2)CC1 | 0.0 | -5.6 | 21.3* | -2.2
O[C@@H]1CN(Cc2cccs2)[C@@H](c2ccccc2)C[C@H]1n1cc(C2CC2)nn1 | 0.0 | / | ? | -2.4
C[C@@H]1CN([C@@H](C)CO)C(=O)Cc2cc(NS(C)(=O)=O)ccc2O[C@H]1CN(C)S(=O)(=O)c1cn(C)cn1 | / | / | -4.0 | -0.7
NC(=O)C1(c2ccccc2)OC1c1ccccc1 (centres undefined) | -0.2 | -5.2 | 41.4* | -3.6
CCCCCCN1CCN(C2CN(Cc3ccc(C)cc3)S(=O)(=O)C2)CC1 (centres undefined) | 1.3 | / | 1.8 | -2.7
Cn1cnc(S(=O)(=O)N[C@@H]2C=C[C@H](CC(=O)N3CCN(c4ccccc4)CC3)O[C@@H]2CO)c1 | / | / | 93.9* | /
COc1ccc(Br)c(-c2nnc(CS(=O)(=O)c3ccccc3)o2)c1 | -2.6 | 43.0 | 8.6 | 1.1
O=C(CCN1C(=O)/C(=C/c2ccc3c(c2)OCO3)SC1=S)NNC(=O)c1cccnc1 | 0.5 | / | 46.7* | /
CCC(=O)N1CC[C@@H]2[C@H]1c1cc(-c3cccc(F)c3)ccc1N(C)[C@H]2CO | / | / | / | 2.9
C[C@@H]1CCCCO[C@@H](CN(C)C(=O)Nc2cccc3ccccc23)[C@H](C)CN([C@H](C)CO)C(=O)c2cc(NS(=O)(=O)c3ccccc3)ccc2O1 | / | / | 10.2 | 0.6
CN(C)CCc1cc2c(c3c1ccc1ccccc13)OCO2 | 78.0* | -7.7 | -22.7 | 5.1
N#C/C(=N\O)c1nc2ccccc2[nH]1 | 1.8 | 5.5 | / | /
O=C(Cc1cccnc1)N1CC[C@H]2[C@H](CO)Nc3ccc(C#Cc4cccc(F)c4)cc3[C@H]21 | / | / | 62.5* | /
COCC(=O)N1CC2(C1)[C@H](c1ccccc1)[C@H](CO)N2C(=O)c1ccccc1 | / | / | 5.0 | /
COc1cccc(-c2ncc3ccccc3c2COC(=O)c2ccc(F)cc2)c1 | -6.2 | 6.8 | 101.7* | 0.7
CC(=O)OC1CCC2C3CCC4=CC(=O)CCC4(C)C3CCC2(C)[C@]1(C)O (some centres undefined) | -0.1 | -1.9 | 105.7* | -5.1
Cc1ccc(S(=O)(=O)NCC(=O)OCc2cc(=O)oc3cc(C)ccc23)cc1 | 0.2 | -0.2 | -3.8 | /
Cc1ccc(S(=O)(=O)C(NC(=O)c2ccccc2)=C(Cl)Cl)cc1 | 74.9* | -7.8 | / | 1.0
CN(C)C(=O)c1ccc(-c2ccc([C@@H]3[C@@H](C#N)N(C(=O)C4CCC4)[C@H]3CO)cc2)cc1 | / | / | 5.5 | 4.7
C[n+]1ccccc1COc1ccc(C(C)(C)C)cc1 | -2.1 | 4.6 | 22.7* | /
Cc1ccccc1-n1cnc2c(sc3nc(N4CCOCC4)c4c(c32)CCCC4)c1=O | -8.7 | 7.7 | 42.0* | /
Cc1ccc(S(=O)(=O)Nc2ccc3c(c2)C(=O)N([C@@H](C)CO)C[C@H](C)[C@H](CN(C)Cc2ccc(Cl)c(Cl)c2)O3)cc1 | / | / | 14.8 | 0.5
OC[C@@H]1[C@@H](c2ccc(-c3ccccc3F)cc2)[C@@H]2CN(Cc3ccncc3)CCCCN12 | / | / | 22.3* | -1.0
COc1ccc2c3c([nH]c2c1)[C@@H](CO)N(Cc1ccc(F)cc1)CC31CN(C(=O)NC(C)C)C1 | / | / | 93.3* | /
SMILES | Glyco luc inh | Rtt109 HAT inh | DENV2 CPE | PglD inh
O=S(=O)(NCc1ccc(F)cc1)c1ccccc1Br | -0.1 | -12.1 | 30.7* | 0.1
COc1ccc(Cc2c3cc(OC)c(OC)cc3cc[n+]2C)cc1OC | 4.4 | 2.3 | / | 7.7
C[C@H](CO)N1C[C@H](C)[C@@H](CN(C)S(=O)(=O)c2ccccc2)Oc2c(NC(=O)Cc3ccccc3)cccc2C1=O | 27.7* | -0.7 | 1.6 | -8.8
COc1ccc([C@H]2C[C@H](O)[C@@H](n3cc(COC(=O)c4ccccc4)nn3)CN2CC2CCCCC2)cc1 | -2.5 | / | 20.1* | 2.2
CCCCCC(=O)N1C[C@H](n2cc(COC(=O)c3ccccc3)nn2)[C@@H](O)C[C@@H]1c1ccc(C)cc1 | 0.0 | / | -15.2 | -6.9
COc1ccc(S(=O)(=O)N(C)C[C@H]2Oc3c(NC(=O)CCCCCC(=O)Nc4ccccc4N)cccc3C(=O)N([C@H](C)CO)C[C@@H]2C)cc1 | / | / | 4.4 | /
CO[C@H]1CN(C)C(=O)c2cc(NC(=O)c3ccccc3F)ccc2OC[C@@H](C)N(C(C)=O)C[C@@H]1C | / | / | 69.8* | 2.6
CN(C)CC(=O)N1[C@H](C#N)[C@H](c2ccc(-c3ccc(C(=O)N(C)C)cc3)cc2)[C@H]1CO | / | / | 37.5* | -3.1
Cc1nc2ccccc2n1C(C)c1ccccc1 (centres undefined) | -0.5 | -2.5 | 7.4 | -2.7
Nc1nc(Nc2ccccc2)sc1C(=O)c1ccccc1 | 28.5* | -1.0 | -6.7 | 3.9
C[C@@H]1CN([C@@H](C)CO)C(=O)Cc2cc(NS(=O)(=O)c3cn(C)cn3)ccc2O[C@H]1CN(C)Cc1ccc(C(=O)O)cc1 | / | / | -4.9 | -2.1
CCOC1=C2CN(S(=O)(=O)c3ccc(C)cc3)[C@@H](c3ccc(CC)cc3)C[C@H]2[C@H]2C(=O)N(c3ccccc3)C(=O)[C@H]2C1 | -3.0 | / | 0.9 | 2.0
O=C(C[C@@H]1C=C[C@@H](NS(=O)(=O)c2ccccc2)[C@H](CO)O1)NCc1ccc(Cl)c(Cl)c1 | / | / | -2.1 | 11.3
C[C@H](CO)N1C[C@H](C)[C@@H](CN(C)S(=O)(=O)c2cn(C)cn2)Oc2ncc(C3=CCCC3)cc2C1=O | / | / | 22.9* | -5.6
C[C@@H]1CCCCO[C@@H](CN(C)C(=O)Nc2cccc3ccccc23)[C@@H](C)CN([C@H](C)CO)C(=O)c2cc(NS(=O)(=O)c3ccc(Cl)cc3)ccc2O1 | / | / | 5.4 | -3.2
Cc1nn(C)cc1[C@@H]1C[C@H]2CN(Cc3cccc(Cl)c3)C(=O)[C@]23CCCN13 | 0.4 | 52.6* | -2.6 | /
C[C@H](CO)N1C[C@H](C)[C@H](CN(C)Cc2ccc(C(=O)Nc3ccccc3N)cc2)OCCCC[C@H](C)Oc2ccc(NC(=O)C3CCCCC3)cc2C1=O | / | / | -5.4 | /
O=C(C=Cc1ccccc1Cl)c1ccccc1 | 10.3 | -2.5 | -2.8 | -3.3
CC(C)NC(=O)Nc1cccc2c1O[C@@H](CN(C)C(=O)Nc1ccccc1)[C@H](C)CN([C@H](C)CO)C2=O | / | / | 0.0 | 0.9
C[C@H](CO)N1C[C@H](C)[C@@H](CN(C)Cc2ccc3c(c2)OCO3)OCCCC[C@H](C)Oc2ccc(NS(=O)(=O)c3ccccc3)cc2C1=O | / | / | 0.3 | -5.5
COc1ccc(Cl)cc1N1C(=O)CC(N2CCN(S(=O)(=O)c3ccccc3F)CC2)C1=O (centres undefined) | 0.2 | -14.3 | 37.5* | 2.2
COc1ccc2c3c([nH]c2c1)[C@H](CO)N(C(=O)C1CCOCC1)CC31CCN(S(C)(=O)=O)CC1 | / | / | 34.5* | /
